Results from PubChem BioAssay (NCI).
Compounds without any hit were thinned out: in the full panel of roughly 83,000, 20% have a hit.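 Each cell line was grown in a 96-well plate and treated with one concentration of compound for 48 hours. Values below 10 were considered active.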 Values without a mark were called inactive. Activity calls are given as the source filed them.

system: SNB-19 CNS; assay: NCI-60 one-dose screen, 48 h (100 = growth as untreated, 0 = no growth, -100 = all killed); details: 10 µM

Point of comparison: `CCOc1ccccc1/C=N\N=C\c1ccccc1O`, growth 97.8%. Against it:
- CC(C)N(CCOc1cccc(-c2nc3sccn3c2-c2ccnc(S(C)(=O)=O)n2)c1)C(C)C — higher, 101%
- NC(=O)c1cccc(-n2ccc3cc(NC(=O)Nc4ccc(Cl)c(C(F)(F)F)c4)ccc32)n1 — lower, 71%
- COc1cccc(-c2nc3sccn3c2-c2cccc(S(C)(=O)=O)c2)c1 — higher, 99.2%
- COc1ccc(Cl)cc1Nc1nc(C(F)(F)F)ccc1C(=O)N/N=C/c1ccc(Cl)cc1 — lower, 60.2%
- CN(C)c1ccc(/C=N/NC(=O)c2ccccc2Nc2cccc(C(F)(F)F)c2)cc1 — lower, 92.7%
- COc1cc2cc(Oc3ccc(NC(=O)Nc4cccc(C(F)(F)F)c4)cc3)c(C)nc2cc1OC — lower, 31.4%
- O=C(Nc1cc(Cl)cc2c1-c1ccc(Cl)cc1C2O)C(Cl)Cl (stereo unspecified) — lower, 70%
- C/C(=N\O)c1ccc(NC(=O)CSc2nnc(-c3ccccc3)n2-c2ccccc2)cc1 — lower, 97.2%
- CCN(CC)CCCOc1cccc2c1C(=O)c1cccc(OCCCN(CC)CC)c1C2=O — lower, 34.1%

system: U251 CNS; assay: as above; details: 10 µM

Point of comparison: `COc1cc2cc(Oc3ccc(NC(=O)c4cccc(C(F)(F)F)c4)cc3)c(C)nc2cc1OC`, growth 19.5%. Against it:
- Clc1ccc(/C=C2\CCCC3C2=Nc2ccccc2NC3c2ccc(Cl)cc2)cc1 (stereo unspecified) — higher, 20.8%
- CCC(c1ccc(OC)cc1)C(CC)c1ccc(O)c(CN2CCN(C)CC2)c1 (stereo unspecified) — higher, 29.8%
- CC[C@@H](C(=O)[C@H](C)[C@H](O)[C@@H](C)[C@H]1O[C@H]([C@@H](CC)C(=O)N(CC)CC)CC[C@H]1C)C1O[C@]2(C=C[C@@H](O)[C@]3(CC[C@@](C)([C@H]4CC[C@](O)(CC)[C@H](C)O4)O3)O2)[C@H](C)C[C@@H]1C (stereo partly specified) — higher, 24.2%
- O=C(NCCCNS(=O)(=O)c1ccc(Cl)cc1)Nc1ccc(-n2cc(-c3ccncc3)c(-c3ccc(Cl)c(O)c3)n2)cc1 — higher, 37.6%
- Nc1ncnc2c1ncn2C1(CO)OCC(O)C(O)C1O (stereo unspecified) — higher, 101%
- CN(C)CCOc1ccc(-c2nc3sccn3c2-c2ccnc(S(C)(=O)=O)n2)cc1 — higher, 95.1%
- O=[N+]([O-])c1cccc(/C=N/NC(=S)NC23CC4CC(CC(C4)C2)C3)c1 — higher, 68.1%
- CNC(=O)c1cc(Oc2ccc3c(c2)sc2nc(-c4ccc(N)cc4)cn23)ccn1 — lower, 11.5%
- S=C(NCc1ccccc1)NCc1ccccc1 — higher, 91.6%
- CC(=O)OC1C=CC(OC(C)=O)O1 (stereo unspecified) — higher, 88.6%
- Cc1ccc(Cl)cc1NC(=O)CCl — higher, 67.5%
- CCC(C)[C@H](NC(C)=O)C(=O)N[C@@H](CCCNC(=N)N)C(=O)N[C@@H](CCCCN)C(=O)N[C@@H](CC1CCC(O)CC1)C(=O)NC(C(=O)N[C@@H](CCSC)C(=O)N[C@@H](CCCNC(=N)N)C(=O)N[C@@]1(C)CCC/C=C\CCC[C@@](C)(C(=O)NC(C(=O)N[C@@H](CCC(=O)O)C(=O)N[C@@H](CC(C)C)C(=O)N[C@H](C(=O)N[C@@H](CCC(=O)O)C(N)=O)C(C)C)[C@@H](C)O)NC(=O)[C@H](CCC(N)=O)NC(=O)[C@H](CC(C)C)NC(=O)[C@H](CC(C)C)NC1=O)[C@@H](C)O (stereo partly specified) — higher, 98.9%
- COC(=O)C1(O)NC(=C(C#N)C#N)C(C#N)=C1C(=O)c1ccc(OC)c(OC)c1 (stereo unspecified) — higher, 92.5%
- COc1ccc(-c2onc(N)c2-c2cc(OC)c3c(c2)OCO3)cc1 — lower, 18.6%
- NC(N)=N/N=C(\c1ccccc1)C(O)c1ccccc1 (stereo unspecified) — higher, 106%
- COc1cc2cc(Oc3ccc(NC(=O)c4ccccc4)cc3)c(C)nc2cc1OC — higher, 59.3%

In the case of `c1ccc(/C(=N\Nc2ccc3ccccc3n2)c2ccccn2)cc1`, the growth is reported as 7.94% (active).
`CC[C@H]1OC(=O)[C@H](C)[C@@H](O[C@H]2C[C@@](C)(OC)[C@@H](O)[C@H](C)O2)[C@H](C)[C@@H](O[C@@H]2O[C@H](C)C[C@H](N(C)C)[C@H]2O)[C@](C)(OC)C/C(C)=C2/O[C@@]1(C)C=C2C` was tested, and the growth was 2.36% (active).
In the case of `COc1cc(/C=C2\CCCC3=C2NC(N)=NC3c2cc(OC)c(OC)c(OC)c2)cc(OC)c1OC` (stereo unspecified), the growth is reported as -85.2% (active).
With `COc1ccc2c(c1)OC(N)=C(C#N)C2c1cc(OC)c(OC)c(OC)c1` (stereo unspecified) the growth was 6.72% (active).
